Assay results as given in PubChem BioAssay AID1159580 (chemical genetic matrix, 2015).
“And” between values parts separate entries of the source, which are not always exact repeats. Equal entries are not always repeated. The whole screen tested about 5,500 compounds, of which about 2,000 (36%) were called active. Not shown: some 18% with an inconclusive outcome. Cut-off read from the data, not from the text of the source: active = normalized growth mostly below about 0.91 (no sharp cut-off); inconclusive = no clear call, values can overlap the other calls; inactive = mostly above about 0.92. This is one part of the list.

Experiment: chemical genetic growth profiling, strain panel (AID 1159580);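 note: tested at 20 µM; growth read once vehicle control cultures reached saturation at 30 °C; 1 = growth at the plate median or of vehicle wells; lower values mean less growth of the strain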
Conditions: S. cerevisiae deletion strains, growth OD

Measured: normalized growth

O=[N+]([O-])c1ccc(O)c([N+](=O)[O-])c1
inactive: locus YDL035C, strain GPR1, stronger effect = lower value 0.871 | locus YDL074C, strain BRE1, stronger effect = lower value 0.824 | locus YDR069C, strain doa4, stronger effect = lower value 0.936 | locus YDR137W, strain rgp1, stronger effect = lower value 0.915 | locus YDR195W, strain ref2 0.927 | locus YGR229C, strain SMI1, stronger effect = lower value 0.81 | locus YHR013C, strain ard1, stronger effect = lower value 0.981 | locus YIL073C, strain SPO22, stronger effect = lower value 0.986 | locus YJR043C, strain POL32, stronger effect = lower value 0.892
active: locus YAL013W, strain DEP1, stronger effect = lower value 0.837 | locus YAL021C, strain ccr4, stronger effect = lower value 0.869 | locus YAL026C, strain drs2, stronger effect = lower value 0.776 | locus YAL030W, strain snc1, stronger effect = lower value 0.812 | locus YBL061C, strain skt5, stronger effect = lower value 0.832 | locus YBR009C, strain hhf1, stronger effect = lower value 0.823 | locus YBR021W, strain FUR4, stronger effect = lower value 0.647 | locus YBR023C, strain chs3, stronger effect = lower value 0.88 | locus YBR171W, strain sec66, stronger effect = lower value 0.799 | locus YBR229C, strain ROT2, stronger effect = lower value 0.839 | locus YBR231C, strain swc5, stronger effect = lower value 0.851 | locus YBR279W, strain paf1, stronger effect = lower value 0.817 | locus YCL011C, strain gbp2, stronger effect = lower value 0.807 | locus YCL016C, strain dcc1, stronger effect = lower value 0.873 | locus YCL029C, strain bik1, stronger effect = lower value 0.693 | locus YCL069W, strain vba3, stronger effect = lower value 0.775 | locus YCR088W, strain abp1, stronger effect = lower value 0.775 | locus YDL005C, strain med2, stronger effect = lower value 0.875 | locus YDL040C, strain nat1, stronger effect = lower value 0.848 | locus YDL101C, strain DUN1, stronger effect = lower value 0.877 | locus YDL134C, strain PPH21, stronger effect = lower value 0.796 | locus YDL185W, strain tfp1, stronger effect = lower value 0.109 | locus YDL192W, strain arf1, stronger effect = lower value 0.759 | locus YDR001C, strain nth1, stronger effect = lower value 0.766 | locus YDR101C, strain arx1, stronger effect = lower value 0.686 | locus YDR150W, strain NUM1, stronger effect = lower value 0.788 | locus YDR159W, strain sac3, stronger effect = lower value 0.677 | locus YDR162C, strain NBP2, stronger effect = lower value 0.785 | locus YDR297W, strain sur2, stronger effect = lower value 0.826 | locus YDR318W, strain mcm21, stronger effect = lower value 0.727 | locus YDR334W, strain swr1, stronger effect = lower value 0.742 | locus YDR335W, strain msn5, stronger effect = lower value 0.798 | locus YDR388W, stronger effect = lower value 0.694 | locus YDR392W, strain spt3, stronger effect = lower value 0.674 | locus YDR502C, strain sam2, stronger effect = lower value 0.735 | locus YEL003W, strain gim4, stronger effect = lower value 0.829 | locus YEL037C, strain rad23, stronger effect = lower value 0.797 | locus YEL061C, strain CIN8 (second series), stronger effect = lower value 0.794 | locus YEL061C, strain CIN8, stronger effect = lower value 0.817 | locus YER015W, strain faa2, stronger effect = lower value 0.795 | locus YER016W, strain bim1, stronger effect = lower value 0.89 | locus YER110C, stronger effect = lower value 0.64 | locus YER111C, strain swi4, stronger effect = lower value 0.79 | locus YER155C, strain BEM2 (second series), stronger effect = lower value 0.615 | locus YER155C, strain BEM2, stronger effect = lower value 0.63 | locus YER167W, strain BCK2, stronger effect = lower value 0.76 | locus YFR010W, strain ubp6, stronger effect = lower value 0.861 | locus YGL078C, strain dbp3, stronger effect = lower value 0.252 | locus YGL086W, strain mad1, stronger effect = lower value 0.779 | locus YGL167C, strain pmr1, stronger effect = lower value 0.84 | locus YGL173C, strain kem1, stronger effect = lower value 0.822 | locus YGL227W, strain vid30, stronger effect = lower value 0.743 | locus YGL240W, strain doc1, stronger effect = lower value 0.739 | locus YGL248W, strain PDE1, stronger effect = lower value 0.81 | locus YGL253W, strain hxk2, stronger effect = lower value 0.717 | locus YGR078C, strain PAC10, stronger effect = lower value 0.789 | locus YGR135W, strain pre9, stronger effect = lower value 0.76 | locus YGR252W, strain gcn5, stronger effect = lower value 0.709 | locus YHR027C, strain rpn1, stronger effect = lower value 0.814 | locus YHR079C, strain IRE1 (second series), stronger effect = lower value 0.665 | locus YHR079C, strain IRE1, stronger effect = lower value 0.254 | locus YHR094C, strain hxt1, stronger effect = lower value 0.681 | locus YHR129C, strain ARP1, stronger effect = lower value 0.738 | locus YHR142W, strain chs7, stronger effect = lower value 0.792 | locus YHR200W, strain rpn10, stronger effect = lower value 0.736 | locus YIL066C, strain RNR3, stronger effect = lower value 0.794 | locus YIL125W, strain kgd1, stronger effect = lower value 0.211 | locus YIR030C, strain dcg1, stronger effect = lower value 0.694 | locus YJL092W, strain hpr5, stronger effect = lower value 0.759 | locus YJL095W, strain BCK1 (second series), stronger effect = lower value 0.834 | locus YJL115W, strain asf1, stronger effect = lower value 0.757 | locus YJL129C, strain trk1, stronger effect = lower value 0.694 | locus YJL134W, strain LCB3, stronger effect = lower value 0.777 | locus YJL154C, strain vps35, stronger effect = lower value 0.773 | locus YJL164C, strain tpk1, stronger effect = lower value 0.863 | locus YJL166W, strain qcr8, stronger effect = lower value 0.85 | locus YJL168C, strain set2, stronger effect = lower value 0.719 | locus YJL187C, strain SWE1 (second series), stronger effect = lower value 0.825 | locus YJL187C, strain SWE1, stronger effect = lower value 0.842 | locus YJR066W, strain TOR1, stronger effect = lower value 0.254 | locus YJR075W, strain HOC1, stronger effect = lower value 0.824
0.801 (inactive) and 0.3 (active): locus YJL095W, strain BCK1, stronger effect = lower value
